Test [1] can be described thus: qHTS for Inhibitors of Plasmodium falciparum (DD2) proliferation (AID 504314).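 Also: parasite DNA measured by SYBR Green fluorescence after red cell lysis; plate controls were DMSO vehicle for no effect and artemisinin wells for full effect.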 As to conditions: P. falciparum Dd2 in erythrocytes, SYBR Green growth, 72 h; series mostly up to 6.11 µM. The method in brief: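 Infected RBCs, 0.3% parasitemia, 2.5% Hct; compound 72 h, 37C/5% CO2; lyse + SYBR Green I, RT overnight, dark; read ex485/em535; normalize to DMSO and artemisinin 0.29 uM.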
(qHTS replaces the single test concentration by a dilution series.)

Test [2] in a line: qHTS for Inhibitors of Plasmodium falciparum (GB4) proliferation (AID 504315). Also: nearly all actives have a fitted effect of over 50% in size. Also: potency is read from the fitted curve at half-maximal effect. As to conditions: P. falciparum GB4 in erythrocytes, SYBR Green DNA, 72 h; series mostly up to 6.7 µM. The method in brief:
(§1)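 Erythrocytes infected with P. falciparum line (0.3% parasitemia, 2.5% hematocrit final) incubated with compounds 72 h at 37 °C, 5% CO2; SYBR Green lysis buffer added, fluorescence read next day. Normalized to 0.29 uM artemisinin and DMSO.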

Test [3] can be described thus: qHTS for Inhibitors of Plasmodium falciparum (7G8) proliferation (AID 504316). Also: nearly all actives have a fitted effect of over 65% in size. Also: potency is read from the fitted curve at half-maximal effect. To be noted: P. falciparum 7G8 in erythrocytes, SYBR Green DNA, 72 h; series mostly up to 6.7 µM. The method in brief:
as §1

The nature of test [4]: qHTS for Inhibitors of Plasmodium falciparum (CP250) proliferation (AID 504320).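 Also: plate controls were DMSO vehicle for no effect and 0.29 µM artemisinin control for full effect.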 As to conditions: P. falciparum CP250 in erythrocytes, SYBR Green DNA, 72 h; series mostly up to 6.7 µM. Summed up:
as §1

The target of test [5] is Atrial natriuretic peptide receptor 1 (Homo sapiens) (UniProt P16066). Put plainly: Natriuretic polypeptide receptor (hNpr1) antagonism - Pilot CMLD screen (AID 1347052; calls by dose curve;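 also: HEK293 cells with hNpr1 stimulated by hNppA peptide at 0.1 nM; cGMP level read as GloSensor luciferase luminescence after agonist stimulation; % is scaled to controls: 0 for no effect and ±100 for the full control effect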). To be noted: HEK293 hNpr1 GloSensor cGMP luminescence, ANP-stimulated; series mostly up to 9.22 µM.
Chain of Atrial natriuretic peptide receptor 1 (Homo sapiens) (P16066 whole entry, looked up): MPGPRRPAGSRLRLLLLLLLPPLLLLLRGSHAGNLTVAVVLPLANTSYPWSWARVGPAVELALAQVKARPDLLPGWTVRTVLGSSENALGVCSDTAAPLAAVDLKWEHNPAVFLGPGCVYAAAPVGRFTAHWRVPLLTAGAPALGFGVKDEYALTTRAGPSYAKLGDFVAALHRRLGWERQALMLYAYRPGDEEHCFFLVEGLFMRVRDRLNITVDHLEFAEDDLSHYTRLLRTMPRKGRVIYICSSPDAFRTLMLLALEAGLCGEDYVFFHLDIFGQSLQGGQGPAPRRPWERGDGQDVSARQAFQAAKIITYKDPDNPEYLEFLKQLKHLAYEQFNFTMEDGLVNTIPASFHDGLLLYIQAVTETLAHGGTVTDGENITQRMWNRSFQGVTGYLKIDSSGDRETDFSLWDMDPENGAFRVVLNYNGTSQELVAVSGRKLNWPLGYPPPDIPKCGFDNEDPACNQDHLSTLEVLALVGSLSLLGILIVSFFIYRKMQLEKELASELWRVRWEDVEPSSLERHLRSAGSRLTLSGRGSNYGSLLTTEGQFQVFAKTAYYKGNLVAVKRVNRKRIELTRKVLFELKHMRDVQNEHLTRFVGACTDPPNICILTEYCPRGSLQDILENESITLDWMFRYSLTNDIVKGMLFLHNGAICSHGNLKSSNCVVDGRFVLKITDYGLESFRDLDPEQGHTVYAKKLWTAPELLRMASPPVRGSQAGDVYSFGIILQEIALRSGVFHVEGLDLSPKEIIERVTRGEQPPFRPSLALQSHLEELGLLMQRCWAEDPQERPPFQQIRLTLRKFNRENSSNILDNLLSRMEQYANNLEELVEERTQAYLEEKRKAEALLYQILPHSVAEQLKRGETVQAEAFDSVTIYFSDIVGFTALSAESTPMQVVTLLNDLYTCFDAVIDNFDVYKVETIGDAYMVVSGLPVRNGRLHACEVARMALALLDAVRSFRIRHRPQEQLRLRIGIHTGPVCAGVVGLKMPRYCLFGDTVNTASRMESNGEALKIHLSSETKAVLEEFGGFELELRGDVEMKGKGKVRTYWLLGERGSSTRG

The structures appear in SMILES notation. Results filed as inconclusive are left out. A number with no mark means an inactive call. Calls of active or inactive are those of the source. Unless noted, calls follow the shape of the dose curve; as a rule, active = well fitted curve in the direction sought with a large enough effect; inconclusive = small, poorly fitted or top-dose-only effect, or another doubt; inactive = no such curve, though single readings can be large; an effect the other way counts as inactive or inconclusive.

Take `CCC(C)CN1C(=O)NC(c2ccccc2)C(C(=O)OC)=C1C` (stereo not given): the Potency entry in test [1], in test [2], in test [3], in test [4] and in test [5] was “inactive” throughout.

With `COc1ccc(CN2C=C3C(=O)C(C)(OC(=O)C4CCCC4)C(=O)C=C3C=C2c2ccsc2)cc1` (stereo not given), the activity, negative = inhibition in test [1] is -5.43% [at 1.12 µM]. Besides, the Potency result in test [2], in test [3], in test [4] and in test [5] was “inactive” in each case.

As for `COC(=O)CC=C[C@H](C)[C@H](Cc1ccccc1Br)OC`, the Potency result in test [1], in test [2], in test [3], in test [4] and in test [5] was “inactive” throughout.

As for `CC(=O)OC[C@H]1O[C@@H](ON=C2C[C@@H](O)[C@@H](O)[C@@H]3[C@H]4C(=O)N(C5CCCCC5)C(=O)[C@@H]4CC[C@@H]23)[C@H](OC(C)=O)[C@@H](OC(C)=O)[C@H]1OC(C)=O`, the Potency entry in test [1], in test [2], in test [3], in test [4] and in test [5] was “inactive” each time.

On to `CC(C)CON=C1C[C@@H](O)[C@@H](O)[C@@H]2[C@H]3C(=O)N(c4ccc(F)cc4F)C(=O)[C@@H]3CC[C@@H]12`, for which the Potency result in test [1], in test [2], in test [3], in test [4] and in test [5] was “inactive” each time.

Regarding `COC(=O)CC=C1c2ccc3c(c2[C@@H](OC)[C@@H]1C)OCO3`, the Potency entry in test [1], in test [2], in test [3], in test [4] and in test [5] was “inactive” throughout.

Take `COC(=O)C1=C(C)N(Cc2ccco2)C(=O)NC1c1ccc(Br)cc1` (stereo not given): the Potency entry in test [1], in test [2], in test [3], in test [4] and in test [5] was “inactive” throughout.

Consider `COC(=O)C1=C[C@@]2(c3ccc(F)cc3[C@@H](OC)[C@@H]2C)[C@@H]2C=C[C@H]1C2`, for which the Potency result in test [1], in test [2], in test [3], in test [4] and in test [5] was “inactive” throughout.

`CCCCc1cc2c(cn1)=C(OC(=O)CCC(=O)OC)C(C)(OC(=O)CC)C(=O)C=2` (stereo not given): in test [1], the activity, negative = inhibition was -0.996% [at 1.12 µM]. The Potency in test [2] and in test [3] was 1690 nM (active) each time. In addition, the Potency entry in test [4] and in test [5] was “inactive” throughout.

For the compound `C=CC1=C2C=C(C3CC3)N(CCCOC(C)C)C=C2C(=O)C(C)(OC(=O)c2ccco2)C1=O` (stereo not given), the activity, negative = inhibition in test [1] was 4.15% [at 1.12 µM]. For the same compound, the Potency entry in test [2], in test [3], in test [4] and in test [5] was “inactive” in each case.

Consider `CCOC(=O)CCN1C(=O)[C@@H]2[C@H]3[C@H](O)[C@H](O)CC(=NNC(=O)OCc4ccc(OC)cc4)[C@H]3CC[C@H]2C1=O`, for which the Potency entry in test [1], in test [2], in test [3], in test [4] and in test [5] was “inactive” throughout.

Turning to `COC(=O)C1=C(C)N(Cc2ccccc2)C(=S)NC1c1ccccc1` (stereo not given), the Potency entry in test [1], in test [2], in test [3], in test [4] and in test [5] was “inactive” each time.

Turning to `COC(=O)[C@@H](NC(=O)O[C@@H]1C(=O)c2cc(Br)ccc2O[C@H]1c1cccc(OC)c1)C(C)C`, the Potency result in test [1], in test [2], in test [3], in test [4] and in test [5] was “inactive” each time.

As for `COC(=O)[C@H](COC(C)(C)C)NC(=O)O[C@@H]1C(=O)c2cc(OC)ccc2O[C@H]1c1ccc(OC)c(Br)c1`, the Potency entry in test [1], in test [2], in test [3], in test [4] and in test [5] was “inactive” throughout.

With `COc1ccc2ccccc2c1-c1c(OC)ccc2ccccc12`, the Potency result in test [1], in test [2], in test [3], in test [4] and in test [5] was “inactive” each time.

Consider `COC(=O)C(C(C)=O)[C@@H](NC(=O)NCc1ccccc1)c1ccccc1` (stereo not given in full), for which the Potency entry in test [1], in test [2], in test [3], in test [4] and in test [5] was “inactive” throughout.

As for `COc1cccc([C@@H]2Oc3ccc(Br)cc3C(=O)[C@@H]2OC(=O)N[C@H]2CCCc3ccccc32)c1`, the Potency entry in test [1], in test [2], in test [3], in test [4] and in test [5] was “inactive” throughout.

`COC(=O)C1=C[C@]2(c3ccccc3C[C@H](OC)[C@@H]2C)[C@H]2C=C[C@H]1C2`: the Potency result in test [1], in test [2], in test [3], in test [4] and in test [5] was “inactive” throughout.

As for `C=C(C)C(=O)C=Cc1ccc(Br)cc1`, the Potency entry in test [1], in test [2], in test [3], in test [4] and in test [5] was “inactive” throughout.

As for `C[C@H]1[C@@H]2O[C@H]2CCO[C@H]1c1cccc(Br)c1`, the Potency entry in test [1], in test [2], in test [3], in test [4] and in test [5] was “inactive” in each case.

Regarding `COc1cccc(CO[C@H]2C=C[C@@H](c3ccccc3)O[C@H]2COC(C)=O)c1`, the Potency entry in test [1], in test [2], in test [3], in test [4] and in test [5] was “inactive” each time.

As for `CCN1C(=NCc2cccc(Cl)c2)N[C@@H](CCc2ccccc2)[C@H](C(=O)OC)[C@H]1C`, the Potency entry in test [1], in test [2], in test [3], in test [4] and in test [5] was “inactive” in each case.

Regarding `CC(C)OCCCN1C=C2C(=O)C(C)(OC(=O)C3CCCC3)C(=O)C=C2C=C1c1ccsc1` (stereo not given), the activity, negative = inhibition in test [1] is -2.66% [at 1.12 µM]. For the same compound, the Potency entry in test [2], in test [3], in test [4] and in test [5] was “inactive” in each case.

For the compound `COC(=O)N(C=Cc1ccc(OC)cc1)CCc1ccc(OC)c(OC)c1`, the Potency result in test [1], in test [2], in test [3], in test [4] and in test [5] was “inactive” each time.

On to `CCN1C(=NCCc2cccnc2)NC(CCc2ccccc2)C(C(=O)OC)=C1C` (stereo not given), for which the Potency entry in test [1], in test [2], in test [3], in test [4] and in test [5] was “inactive” each time.

Regarding `O=C(NC(CC1=CCCCC1)c1ccc2c(c1)OCO2)C(F)(F)F` (stereo not given), the Potency result in test [1], in test [2], in test [3], in test [4] and in test [5] was “inactive” each time.

(Values after PubChem BioAssay (NCATS).)
